Bioassay records as filed in PubChem.
TDP1 cell noCPT: qHTS for Inhibitors of human tyrosyl-DNA phosphodiesterase 1 (TDP1): qHTS in cells in absence of CPT; DT40 Tdp1-/- hTDP1 cells, no CPT, ATP luminescence, 48 h; Potency, µM (titrated, usually from 46.2 µM), without a hit: top-dose activity change, negative = growth inhibition, usual class: inhibitors; 420,000 tested, 15% active; AID 686978, 2013; note: potency is the fitted concentration of half-maximal effect; nearly all actives have a fitted effect of over 55% in size
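Growth of hTDP1-complemented DT40 Tdp1-knockout cells is measured by ATP luminescence after at least 48 hr compound exposure at 37 °C, with DMSO substituting for the 20 nM CPT used in the parallel screen.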
ELG1 repair inh: inhibitors of ELG1-dependent DNA repair in HEK293T cells. HEK293T ELG1-luciferase reporter, luminescence, 16 h; DNA damage induced by 5-fluorouridine. Potency, µM (series often up to 46.1 µM), inactives show at the highest dose activity change, negative = inhibition, actives largely listed as inhibitors. 330,000 tested, 2.3% active. AID 504467; note: potency is the fitted concentration of half-maximal effect; nearly all actives have a fitted effect of over 55% in size
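Cells (2,000 per well) received 5-fluorouridine plus test compound or DMSO and were incubated 16 hr at 37 °C, 5% CO2. Luciferase activity was read by luminescence 30 min after ONE-Glo addition; signal suppression marked inhibition of damage-induced ELG1 function.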
VP16 counter: inhibits Gal4-VP16 luciferase reporter, ROR gamma counter-screen; Drosophila S2 Gal4-VP16 UAS-luciferase, luminescence, 20 h; Potency, µM (doses to about 53.6 µM), inactives show top-dose activity, negative = inhibition, usual class: inhibitors; 310,000 tested, 3.5% active; AID 2546;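 note: Gal4-VP16 expression switched on by copper sulfate through the metallothionein promoter; potency is the fitted concentration of half-maximal effect; nearly all actives have a fitted effect of over 50% in size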
TDP1 cell CPT: growth inhibition of DT40 Tdp1-/-;hTDP1 cells with camptothecin (screen for TDP1 inhibitors). Potency, µM (titrated, usually from 46.2 µM), without a hit: at the top dose activity change, negative = growth inhibition, most hits filed as inhibitors. chicken DT40 Tdp1-/-;hTDP1 cells + 20 nM CPT, ATP luminescence, 48 h. 420,000 tested, 12% active. AID 686979; note: potency is the fitted concentration of half-maximal effect; nearly all actives have a fitted effect of over 55% in size
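Cell growth measured by CellTiter-Glo luminescence after a minimum 48 h, 37 C compound exposure with 20 nM CPT in Tdp1-knockout DT40 cells stably expressing hTDP1, seeded 400/well; qHTS titration format.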
IL1B secr inh: inflammasome signaling inhibition, IL-1 beta readout | THP-1 LPS/ATP IL-1B secretion, AlphaLISA, 16 h; active compounds read low | activity change, % at 57.5 µM | AID 743279 | 360,000 tested, 4.7% active; in the data active = activity change below about -50%; inconclusive = mostly about -30% to -49%
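Secreted IL-1B measured by AlphaLISA bead assay after 16 h compound exposure of THP-1 cells; compounds (final up to 57.5 uM) added 1 h before LPS (250 ng/mL) and ATP (1.25 mM) stimulation; lower signal means less secretion.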
RORgamma inh: inhibitors of mouse ROR gamma transcriptional activity; Drosophila S2 Gal4-RORgamma UAS-luciferase reporter, 20 h; Potency, µM (doses to about 53.6 µM), inactives show at the top dose activity change, negative = inhibition, most hits filed as inhibitors; P51450; 310,000 tested, 5.4% active; AID 2551; note: potency is the fitted concentration of half-maximal effect; nearly all actives have a fitted effect of over 60% in size
Target sequence (P51450 whole entry, looked up, the tested form may be a part): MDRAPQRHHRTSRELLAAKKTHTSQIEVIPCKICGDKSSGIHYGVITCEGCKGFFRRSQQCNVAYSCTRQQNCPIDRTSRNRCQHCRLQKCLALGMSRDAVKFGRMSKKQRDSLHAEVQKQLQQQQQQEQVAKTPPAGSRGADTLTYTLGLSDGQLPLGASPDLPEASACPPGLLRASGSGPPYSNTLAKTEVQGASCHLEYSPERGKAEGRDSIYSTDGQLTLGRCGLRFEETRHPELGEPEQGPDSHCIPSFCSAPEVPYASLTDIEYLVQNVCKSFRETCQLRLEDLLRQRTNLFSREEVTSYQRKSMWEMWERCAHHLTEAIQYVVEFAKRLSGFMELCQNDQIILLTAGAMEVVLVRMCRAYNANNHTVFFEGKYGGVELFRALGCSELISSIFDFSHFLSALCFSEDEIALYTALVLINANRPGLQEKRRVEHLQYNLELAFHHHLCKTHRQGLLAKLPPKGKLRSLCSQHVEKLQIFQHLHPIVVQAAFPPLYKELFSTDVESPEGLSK
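Drosophila Schneider cells stably carrying a metallothionein-driven Gal4 DBD–ROR gamma fusion and a UAS-Photinus luciferase reporter were exposed to compound for 1 hr, then induced with copper sulfate (700 uM final) for 20 hr at ambient temperature before luminescence reading.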
The depositor's hits bear a star; ? = inconclusive; nt = not tested or not shown; [ ] = remark or other dose. In the library only some 21% were active in any assay of this set; here they are far more common. Unless noted, calls come from the whole dose curve; as a rule, active = well fitted curve in the direction sought with a large enough effect; inconclusive = small, poorly fitted or top-dose-only effect, or another doubt; inactive = no such curve, though single readings can be large; an effect the other way counts as inactive or inconclusive. % is set by controls: 0 for no effect and ±100 for the full control effect.

SMILES	TDP1 cell noCPT	ELG1 repair inh	VP16 counter	TDP1 cell CPT	IL1B secr inh	RORgamma inh
Cc1cccc(N2CCN(Cc3nnc(-c4ccc5c(c4)OCO5)o3)CC2)c1C	-3%	nt	nt	-4%	nt	nt
CCN(CC)C(=O)Cn1c(=O)cc(C)c2c(C)nn(-c3ccc(C)cc3)c21	5%	nt	nt	9%	nt	nt
Cc1ccc(N)cc1NC(=O)CN1CCOCC1	4%	-14%	-12%	0%	13	-2%
CC1(c2ccc(OC(F)F)cc2)NC(=O)N(CC(=O)NCCC2=CCCCC2)C1=O (centres undefined)	5%	-6%	nt	-26%	4	nt
O=C(c1ccccc1Br)N(Cc1ccco1)Cc1ccco1	15µM*	nt	nt	13µM*	nt	nt
Cc1ccccc1C(=O)Nc1nnc(S(=O)(=O)N2CCc3ccccc32)s1	?	nt	nt	10%	nt	nt
CCCCCCC[n+]1c(/C=C/c2ccc(N(C)C)cc2)sc2ccccc21	0.28µM*	nt	nt	0.16µM*	nt	nt
O=C(NCc1cccs1)Nc1cccc(Cl)c1	-5%	nt	nt	-20%	-8	nt
COc1cccc(CSc2nc3cc4c(cc3cc2C)OCCO4)c1	29µM*	-2%	1%	?	17	2%
O=C(NCC1CCCO1)C(c1ccncc1)N(Cc1cccs1)C(=O)CN1C(=O)c2ccccc2S1(=O)=O (centres undefined)	0%	-6%	?	9%	20	20%
COc1ccc(C(C(=O)NC2CCCCC2)N(C(=O)Cc2c[nH]c3ccccc23)c2ccccc2C)cc1OC (centres undefined)	21µM*	-25%	-19%	?	-61*	-3%[10 µM]
Cc1cc(C)c(C(=O)N2CCCC(N3CCN(c4cccc(C(F)(F)F)c4)CC3)C2)o1 (centres undefined)	8.2µM*	?	-8%	21µM*	-6	?
O=C(Nc1c(-c2ccc(Cl)cc2)[nH][nH]c1=O)c1ccc(Br)cc1	-2%	nt	nt	-15%	38	nt
CC1=CC(C)(C)N2C(=O)C(=O)c3cc(OC(=O)c4ccco4)cc1c32	1.2µM*	0%	11%	0.65µM*	38	34%
COc1ccc(CCNC(=O)c2ccc(Cl)c(S(=O)(=O)N3CCCC3)c2)cc1	23µM*	?	nt	18µM*	-1	nt
O=C(CCCN1C(=O)c2ccccc2C1=O)Nc1nc2ccccc2[nH]1	-20%	-17%	2%	8%	28	-32%
O=C1NCCN1CCNc1nc(NCC2CC2)nc2cc(-c3ccccc3)sc12	21µM*	nt	nt	?	nt	nt
Cc1ccc(CNC(=O)C(C)n2c(=O)cc(C(F)(F)F)c3c(C)nn(C)c32)cc1 (centres undefined)	?	nt	nt	26µM*	nt	nt
O=c1c(-c2cccc(Cl)c2)nc2cncnc2n1C1CC1	2%	nt	-5%	4%	nt	1%
CSCCC(NC(=O)c1ccc(Cl)cc1Cl)C(=O)N(C)Cc1nc2ccccc2c(=O)[nH]1 (centres undefined)	-22%	-9%	nt	?	-7	nt
COc1ccc2[nH]c3c(c2c1)CCN1C(=O)N([C@@H](C)C(=O)NC2CC2)C(=O)[C@]31C	?	2%	7%	-26%	10	-15%
CN=C(c1ccc(C)cc1)n1c(=S)nc(-c2ccc(C)cc2)n(C)c1=S	18µM*	?	-2%	?	23	?
COCOCCn1cc(CN2CCS(=O)(=O)N(Cc3ccc(-c4ccc(F)cc4)cc3)C(CC(C)C)C2=O)nn1 (centres undefined)	15µM*	nt	nt	26µM*	-18	nt
CN1C(=O)CC(c2cn(Cc3ccccc3)c3ccccc23)C1=O (centres undefined)	-6%	7%	-5%	0%	38	44%
CC(Sc1nc2nn(-c3ccccc3)c(=O)c-2c2n1CCCCC2)C(N)=O (centres undefined)	-21%	-8%	8%	-6%	-18	0%
Cc1ccc(C)c(NC(=S)N(Cc2ccco2)C(C)c2cccs2)c1 (centres undefined)	11%	-14%	5µM*	-5%	-3	2.5µM*
CCCC(=O)N1CCCC1(C)C(=O)NCc1ccc(SC)cc1 (centres undefined)	0%	nt	nt	11%	8	nt
